Screening results (PubChem BioAssay)
Rce1 inhib: yeast Rce1p protease inhibitors, primary screen, biochemical, fluorescence, cell-free homogeneous; calls only; 290,000 tested, 0.27% active; CAAX prenyl protease 2 (Saccharomyces cerevisiae (strain ATCC 204508 / S288c)), Q03530; AID 2563, 2010; yeast membranes, quenched prenylated peptide cleavage fluorescence;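 active means fall in fluorescence gain of 50% or more versus controls, with final raw signal at or below 3038400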;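 further: plate controls were neutral control wells for no effect and wells lacking membranes for full effect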
ADAM10 inh: human ADAM10 inhibitors, primary screen, biochemical, QFRET, HTS; recombinant ADAM10, EDANS/DABCYL FRET peptide cleavage, 3 h; 370,000 tested, 0.62% active; AID 720582, 2013; inhibition, % at 7 µM;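 active means inhibition above a per-campaign cutoff equal to the mean of compounds falling between control-based bounds plus 3 SD, cut at about 20% in these data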;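 further: 0% = DMSO wells while the 100% control is not disclosed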
ADAM17 inh: ADAM17 inhibitors, primary screen, biochemical, QFRET. recombinant ADAM17, EDANS/DABCYL FRET peptide cleavage. inhibition, % at 6.95 µM. 370,000 tested, 0.83% active. AID 720648, 2013;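 active means inhibition above the mean of compounds lying between control limits plus 3 SD, set per campaign, cut at about 8.5% in these data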;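 further: 0% = DMSO-only wells as the low control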
PLC-beta3 inh: human PLC-beta3 inhibitors, primary screen, biochemical, fluorescence | 370,000 tested, 0.18% active | 1-phosphatidylinositol 4,5-bisphosphate phosphodiesterase beta-3 (Homo sapiens), Q01970 | inhibition, % at 12.2 µM | Purified PLC-beta3, fluorogenic substrate; in the data active means inhibition above about 11%;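 further: 0% = median of compound wells on plate and 100% = full blocker control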
PLC-gamma1 inh: PLC-gamma1 enzyme inhibitors, primary screen, biochemical, fluorescence, purified enzyme; AID 720700, 2013; 1-phosphatidylinositol 4,5-bisphosphate phosphodiesterase gamma-1 (Homo sapiens), P19174; 370,000 tested, 0.84% active; fluorogenic substrate; inhibition, % at 12.2 µM; in the data active means inhibition above about 9.5%
ADAM10 ctr: ADAM10 inhibitors, counter-screen for ADAM17 exosite inhibitor project, biochemical, FRET, human ADAM10. recombinant ADAM10, EDANS/DABCYL FRET peptide cleavage, 3 h. shares compounds with ADAM17 inh. 2,900 tested, 47% active. inhibition, % at 6.95 µM;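 active means mean inhibition over the triplicate runs exceeds the activity threshold set in the earlier primary screen, cut at about 20% in these data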;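 further: 0% = DMSO wells and 100% = marimastat wells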
ADAM17 confirm: ADAM17 inhibitors, hit retest, confirmation, biochemical, QFRET peptide cleavage | 2,900 tested, 65% active | shares compounds with ADAM17 inh | inhibition, % at 6.95 µM | recombinant ADAM17, EDANS/DABCYL QFRET peptide cleavage;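 active means mean inhibition across replicates above the hit cutoff set in the primary screen, cut at about 8.5% in these data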;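 further: 0% = DMSO wells and 100% = marimastat wells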
* marks the source's active call; other numbers are inactive results; i = inactive; / = not tested or not shown. Hits are enriched below; roughly 2.1% of the tested compounds scored in any of these assays.

SMILES	Rce1 inhib	ADAM10 inh	ADAM17 inh	PLC-beta3 inh	PLC-gamma1 inh	ADAM10 ctr	ADAM17 confirm
CCN(CCO)CC1CCCC2CCCCC21 (stereo unspecified)	/	2.8	-1.7	2.6	2.1	/	/
Cc1ccc(C)c(S(=O)(=O)/N=C2\C=C(NS(=O)(=O)c3ccccc3)C(=O)c3ccccc32)c1	i	3.6	2.2	-10.3	-1.1	/	/
CC1CCc2cc(F)ccc2N1C(=O)CSc1nnc2c3cc(F)ccc3n(C)c2n1 (stereo unspecified)	i	8.7	-0.1	3.7	5.4	/	/
O=C(Nc1ccc(S(=O)(=O)N2CCOCC2)cc1)c1ccc(F)cc1	i	-4.3	-2.4	-0.8	-0.8	/	/
COc1ccc(NC(=O)Nc2ccc3c(c2)CC(=O)N([C@H](C)CO)C[C@H](C)[C@H](CN(C)Cc2ccc(C(=O)O)cc2)O3)cc1	/	7.5	9.0*	3.6	3.3	9.6	7.5
CC(C)(C)c1nc(NC(=O)Nc2ccccc2)sc1Br	i	19.6	10.7*	1.9	4.2	35.0*	21.1*
NS(=O)(=O)c1ccc(N/N=C/C=C/c2ccccc2[N+](=O)[O-])cc1	i	17.4	8.7*	-8.3	5.0	18.6	18.5*
C[C@@H](OC(=O)N1CCCCC1)[C@H]1O[C@]2(C)CCCC[C@H]1O2	/	9.2	9.4*	7.0	11.3*	12.8	8.6
O=C(NCC(=O)N1CCN(C(c2ccccc2)c2ccccc2)CC1)c1ccccc1Br	/	14.2	12.2*	2.8	4.9	20.1*	11.9*
Cc1onc(-c2c(Cl)cccc2Cl)c1NC(=O)NN(C)C	i	-6.2	-2.6	-8.2	0.0	/	/
Cn1c(=O)[nH]c(=O)c2c1nc(SCC(O)CCl)n2Cc1ccccc1 (stereo unspecified)	i	-6.4	-3.5	-5.5	-1.3	/	/
O=C(CCCn1nnnc1CN1CCOCC1)N1CCN(c2ccccc2F)CC1	i	-9.7	-5.6	-7.7	-4.6	/	/
CCOC(=O)c1sc(NC(=O)c2cc(-c3ccccc3)nc3ccccc23)c(C#N)c1C	i	-5.0	-4.3	-2.1	-3.2	/	/
Clc1cccc(COn2c(-c3ccc(Cl)cc3Cl)nc3ncccc32)c1	i	3.7	11.2*	-7.3	1.9	-13.4	3.9
CCc1ccc(C(=O)Nc2cc(S(=O)(=O)N3CCOCC3)ccc2N2CCOCC2)cc1	/	5.8	9.1*	-2.2	5.6	-3.8	2.9
CCOc1ccc(CNC(=S)N/N=C/c2ccc(OC)c(OC)c2)cc1	i	10.1	8.7*	-2.2	0.8	14.5	14.6*
Cc1cc(C(=O)Nn2c(-c3ccc(Br)cc3)nc3ccccc3c2=O)ccc1[N+](=O)[O-]	i	13.5	8.9*	5.6	5.9	24.3*	11.9*
O=C(c1ccc(S(=O)(=O)c2cccc(Cl)c2)c([N+](=O)[O-])c1)N1CCN(Cc2ccccc2)CC1	i	10.1	10.4*	2.8	2.0	25.4*	17.2*
CCCCC(=O)NC(c1ccccc1OC)c1ccc2cccnc2c1O (stereo unspecified)	i	17.5	9.0*	-15.0	-8.7	16.1	7.1
CN(C)S(=O)(=O)c1ccc(NC(=O)CCCNC(=O)c2ccc(Cl)cc2)cc1	i	6.1	2.5	4.1	3.3	/	/
COc1c(OC(C)=O)ccc(/C=C/c2ccc3cccc(OCc4ccccc4)c3n2)c1[N+](=O)[O-]	i	16.3	9.7*	-4.5	-1.3	14.5	9.2*
CC1CCN(c2c(NCc3ccc(C(=O)NCc4ccco4)cc3)c(=O)c2=O)CC1	i	-14.5	-2.6	3.1	0.2	/	/
CC(C)C[C@H](CO)N(Cc1ccccc1)S(=O)(=O)N(Cc1ccccc1)[C@@H](CO)CC(C)C	/	-2.7	13.1*	8.9	4.8	46.9*	26.0*
O=C(Nc1ccc(Cl)c(Cl)c1)C1CCCN(c2nnc(-n3cccc3)s2)C1 (stereo unspecified)	/	15.9	10.7*	2.2	4.0	30.4*	14.6*
C=CC[C@H]1CC(C)=C[C@H](CC=C)N1C(=O)c1cc(COc2ccccc2SC)on1	i	13.3	9.4*	-4.0	4.5	29.0*	14.5*
SMILES	Rce1 inhib	ADAM10 inh	ADAM17 inh	PLC-beta3 inh	PLC-gamma1 inh	ADAM10 ctr	ADAM17 confirm
CC(C)(C)NS(=O)(=O)c1ccc(CCC(=O)NCc2ccc3c(c2)OCO3)cc1	i	5.1	9.0*	4.7	5.3	8.1	7.1
Cc1cccc(C(=O)Nc2cccc(OC(=O)c3cccc(C)c3)c2)c1	i	11.3	10.1*	-0.9	-1.2	29.8*	17.3*
COc1cccc(C(=O)Nc2ccc(Cl)c(C(F)(F)F)c2)c1	i	18.1	10.7*	-4.4	5.2	8.0	3.9
O=C(Nc1ccncc1)Nc1cccc(C(F)(F)F)c1	i	1.3	0.0	-2.5	2.4	/	/
CC(C)(C)c1ccc(OCCC(=O)OCC(=O)NC(=O)NC2CCCC2)cc1	i	18.6	16.7*	-2.9	5.3	28.4*	13.0*
O=S(=O)(CC1NCCc2ccccc21)NCCc1ccccc1 (stereo unspecified)	/	-5.3	-5.6	-0.1	1.2	/	/
Nc1nc(NCc2ccccc2)nc(NCc2ccccc2)c1[N+](=O)[O-]	i	-0.6	2.1	3.5	0.6	/	/
Cc1cc(C)c(S(=O)(=O)Nc2ccc3c(c2)CCC3)c(C)c1	i	17.7	12.8*	4.1	12.7*	25.5*	12.2*
Cc1ccccc1/C=c1\s/c(=C\C(=O)C(C)(C)C)[nH]c1=O	i	15.2	7.7	-3.2	-9.6	/	/
COC(=O)[C@H](CC(C)C)N(Cc1cn(Cc2ccc(C)cc2)nn1)S(=O)(=O)c1ccc(F)cc1Br	/	13.3	8.6	4.3	4.1	/	/
CC1CC(=O)N(CCc2ccccc2)C(=O)C1	/	-8.4	-4.2	5.3	4.2	/	/
COc1cccc(Cn2cnc3c(NS(=O)(=O)c4cc(Cl)ccc4Cl)c(C)c(C)cc32)c1	i	19.6	8.9*	1.2	3.7	20.1*	10.6*
C=CCN1C(=O)[C@@H](CC(=O)NCc2cccc3ccccc23)[C@]2(C(=O)OCC)CCCCC/C=C/12	/	7.8	11.0*	6.2	2.9	8.1	4.6
COc1cccc(CNC(=O)[C@H]2CCCN2C(=O)[C@H]2CCCN2C(=O)c2cccc(OC)c2)c1	/	-0.6	-3.8	-1.4	-0.6	/	/
